Data on 20 compounds can be found in the supplement of paper PMC6124720.

Structures are written as SMILES. Unmarked numbers belong to inactive results.

The test concerns Pseudogymnoascus destructans 20631-21. As to the kind of experiment: growth activity index (DuctApe, 0 = no growth, 9 = maximal growth) (index 0-9); higher = more fungal growth (less inhibition), active = 0 or less; extreme values may be limits of the assay. The settings on record: temperature: 13 °C, YPD.
The mark [1] stands for this setting: concentration level (1-4, increasing; Biolog proprietary): 1.
[2] abbreviates: concentration level (1-4, increasing; Biolog proprietary): 2.
Setting [3] is: concentration level (1-4, increasing; Biolog proprietary): 3.
Where [4] appears, read: concentration level (1-4, increasing; Biolog proprietary): 4.
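Also: biolog Phenotype Microarray plates PM21–25, OD595 followed daily over 11 days, growth curves converted to index, mean of two independent experiments.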

For `N=C(N)c1ccccc1` [Benzamidine] (Biolog plate: PM22), the growth activity index is 4 under setting [1], 0 (active) under setting [2], 0 (active) under setting [3] and 0 (active) under setting [4].

For `CN[C@@H]1[C@@H](O[C@H]2O[C@H](CO)[C@@H](N)[C@H](O)[C@H]2O)OC2C[C@@H](N)[C@@H](O[C@H]3[C@H](O)[C@@H](O)[C@H](N)C[C@@H]3N)OC2[C@@H]1O` (stereo not given in full) [Apramycin] (Biolog plate: PM24), the growth activity index was 5 under setting [1], 4.33 under setting [2], 7.67 under setting [3] and 4.33 under setting [4].

Take `CSc1ccc2c(c1)N(CCC1CCCCN1C)c1ccccc1S2` (stereo not given) [Thioridazine] (Biolog plate: PM24): the growth activity index is, setting by setting: under setting [1], 3.33; under setting [2], 1.33; under setting [3], 0 (active); under setting [4], 1.33.

As to `CN1CCN(CCCN2c3ccccc3Sc3ccc(C(F)(F)F)cc32)CC1` [Trifluoperazine] (Biolog plate: PM21), the growth activity index runs as follows: under setting [1], 0 (active); under setting [2], 0.25; under setting [3], 3.5; under setting [4], 6.25.

In the case of `O=C([O-])c1ccccc1O.[Na+]` [Sodium Salicylate] (Biolog plate: PM25), the growth activity index under setting [1] is 4.67, the growth activity index under setting [2] is 3.33, the growth activity index under setting [3] is 4 and the growth activity index under setting [4] was 4.

In the case of `NCC(=O)NO` [Glycine hydroxamate] (Biolog plate: PM22), the growth activity index is 5 under setting [1], 3.67 under setting [2], 2 under setting [3] and 0 (active) under setting [4].

Regarding `O=c1[nH]cc(F)c(=O)[nH]1` [5-Fluorouracil] (Biolog plate: PM25), the growth activity index is, setting by setting: under setting [1], 4.67; under setting [2], 5; under setting [3], 5.33; under setting [4], 6.

On to `O=P(O)(O)OP(=O)(O)O` [Sodium pyrophosphate] (Biolog plate: PM24), for which the growth activity index under setting [1] is 5.67, the growth activity index under setting [2] is 4.67, the growth activity index under setting [3] was 4.67 and the growth activity index under setting [4] is 4.

For the compound `NC(CO)C(=O)NO` (racemic) [DL-Serine hydroxamate] (Biolog plate: PM22), the growth activity index was 4.33 under setting [1], 4 under setting [2], 0 (active) under setting [3] and 0 (active) under setting [4].

Turning to `N[C@H](CO)C(=O)O` [D-Serine] (Biolog plate: PM22), the growth activity index under setting [1] was 5, the growth activity index under setting [2] is 4.67, the growth activity index under setting [3] was 4 and the growth activity index under setting [4] is 4.

As to `O=c1[nH]c(=O)n([C@H]2C[C@H](O)[C@@H](CO)O2)cc1F` [Fluorodeoxyuridine] (Biolog plate: PM25), the growth activity index runs as follows: under setting [1], 4.67; under setting [2], 3.67; under setting [3], 4.33; under setting [4], 3.

Take `Nc1[nH]c(=O)ncc1F` [5-Fluorocytosine] (Biolog plate: PM25): the growth activity index runs as follows: under setting [1], 5; under setting [2], 4; under setting [3], 4.33; under setting [4], 4.

`COc1cc(/C=C/C(=O)O)ccc1O` [Ferulic acid] (Biolog plate: PM25): the growth activity index reads like this: under setting [1], 1; under setting [2], 0 (active); under setting [3], 0 (active); under setting [4], 1.

As to `O=C([O-])c1ccccc1.[Na+]` [Sodium Benzoate] (Biolog plate: PM24), the growth activity index runs as follows: under setting [1], 4; under setting [2], 5; under setting [3], 4.67; under setting [4], 4.67.

`NC(=O)NO` [Hydroxyurea] (Biolog plate: PM25): the growth activity index by setting is: under setting [1], 1; under setting [2], 0.333; under setting [3], 0 (active); under setting [4], 0 (active).

Take `CO/N=C(\C(=O)N[C@@H]1C(=O)N2C(C(=O)O)=C(CSc3nc(=O)c(O)nn3C)CS[C@H]12)c1csc(N)n1` [Ceftriaxone] (Biolog plate: PM22): the growth activity index under setting [1] was 2, the growth activity index under setting [2] is 0 (active), the growth activity index under setting [3] is 0 (active) and the growth activity index under setting [4] was 0 (active).

Take `NC[C@H]1O[C@H](O[C@H]2[C@H](O)[C@@H](O[C@H]3O[C@H](CO)[C@@H](O)[C@H](N)[C@H]3O)[C@H](N)C[C@@H]2N)[C@H](O)[C@@H](O)[C@@H]1O` [Kanamycin] (Biolog plate: PM25): the growth activity index is, setting by setting: under setting [1], 5; under setting [2], 5; under setting [3], 5; under setting [4], 4.33.

In the case of `[Cl-].[Cl-].[Zn+2]` [Zinc chloride] (Biolog plate: PM21), the growth activity index is 5.75 under setting [1], 6.75 under setting [2], 7 under setting [3] and 6.25 under setting [4].

In the case of `O=C(O)/C=C/c1ccccc1` [Cinnamic acid] (Biolog plate: PM25), the growth activity index was 5 under setting [1], 4.67 under setting [2], 5 under setting [3] and 5 under setting [4].

On to `c1ccc(-c2nn(-c3ccccc3)[n+](-c3cccc4ccccc34)n2)cc1` [Tetrazolium violet] (Biolog plate: PM25), for which the growth activity index under setting [1] is 4.33, the growth activity index under setting [2] is 3, the growth activity index under setting [3] was 0 (active) and the growth activity index under setting [4] was 2.
